Records with an inconclusive call do not appear. Activity calls are given as the source filed them. Unless noted, the call rests on the fitted dose curve; in most records, active means well fitted curve in the direction sought with a large enough effect in the repeat runs; inconclusive means weak or mixed curves; inactive means no such curve, though single readings can be large; an effect the other way counts as inactive or inconclusive.
Assays:
[1] = qHTS assay to identify small molecule agonists of the peroxisome proliferator-activated receptor delta (PPARd) signaling pathway - cell viability counter screen (AID 743211); further: nearly all actives have a fitted effect of over 55% in size
Outline: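 Viability of GeneBLAzer PPARd UAS-bla HEK293H cells was assessed after 17 h compound incubation at 37C, using CellTiter-Glo reagent added after the reporter read and luminescence recorded 30 min later.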

[2] = molecular target: Peroxisome proliferator-activated receptor delta (Homo sapiens) (UniProt Q03181); test: qHTS assay to identify small molecule agonists of the peroxisome proliferator-activated receptor delta (PPARd) signaling pathway (AID 743212; calls by dose curve)
Outline: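 HEK293H PPARd-bla cells; 5 h preincubation 37 C/5% CO2; compound (DMSO) 37 C; LiveBLAzer B/G FRET substrate 2 h RT; fluorescence intensity.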

[3] = qHTS assay to identify small molecule antagonists of the peroxisome proliferator-activated receptor delta (PPARd) signaling pathway - cell viability counter screen (AID 743213); further: nearly all actives have a fitted effect of over 50% in size
Outline: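 Viability counter-screen, qHTS format: PPARd-bla HEK293H, L165041 300 nM final, 17 h compound exposure at 37 C, CellTiter-Glo luminescence after 30 min RT.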

[4] = molecular target: Peroxisome proliferator-activated receptor delta (Homo sapiens) (UniProt Q03181); test: qHTS assay to identify small molecule antagonists of the peroxisome proliferator-activated receptor delta (PPARd) signaling pathway (AID 743215; active means well fitted inhibition curve with a large enough effect in the signal ratio in the repeat runs, not every such curve was filed as active; the % refers to the signal ratio;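 further: cells stimulated with agonist L165041 at 300 nM final during compound exposure; series mostly up to about 62 µM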)
Outline: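 With L165041 present at 300 nM final, compounds were incubated 17 h at 37 C on PPARd UAS-bla HEK293H cells. A FRET-based beta-lactamase substrate was then applied for 2 h at room temperature and fluorescence intensity recorded.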

[5] = molecular target: Bile acid receptor (Homo sapiens) (UniProt Q96RI1); test: qHTS assay to identify small molecule antagonists of the farnesoid-X-receptor (FXR) signaling pathway (AID 743217; active means well fitted inhibition curve with a large enough effect in the signal ratio in the repeat runs, not every such curve was filed as active; the % refers to the signal ratio)
Outline: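 In this cell-based antagonist screen, inhibition of CDCA-driven (50 uM final) UAS-beta-lactamase expression in HEK 293T cells was measured by FRET fluorescence following 16 h compound exposure at 37 °C.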

[6] = molecular target: Bile acid receptor (Homo sapiens) (UniProt Q96RI1); test: qHTS assay to identify small molecule agonists of the farnesoid-X-receptor (FXR) signaling pathway (AID 743220; active means well fitted activation curve with a large enough effect in the signal ratio in the repeat runs, not every such curve was filed as active; the % refers to the signal ratio)
Outline: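 Beta-lactamase reporter under UAS control in GeneBLAzer FXR HEK 293T cells (5000/well) measured with LiveBLAzer FRET substrate after 2 h at room temperature. Compound exposure lasted 16 h at 37C.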

[7] = qHTS assay to identify small molecule antagonists of the farnesoid-X-receptor (FXR) signaling pathway - cell viability counter screen (AID 743221; active means well fitted cell-killing curve with a large enough effect in the repeat runs, not every such curve was filed as active; further: nearly all actives have a fitted effect of over 50% in size; further: potency means the concentration at half of the fitted maximal effect)
Outline: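 Quantitative HTS of the Tox21 10K library run in parallel with the beta-lactamase reporter read. HEK 293T cells carrying a UAS-driven bla reporter got compound and 50 uM CDCA (final) for 16 h; ATP-based luminescence followed.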

[8] = qHTS assay to identify small molecule agonists of the farnesoid-X-receptor (FXR) signaling pathway - cell viability counter screen (AID 743218); further: nearly all actives have a fitted effect of over 45% in size
Outline: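 After 16 h at 37 C with test compounds, FXR-bla HEK 293T cells were given LiveBLAzer B/G substrate for 2 h at RT and then CellTiter-Glo; luminescence was taken after 30 min.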

[9] = molecular target: Vitamin D3 receptor (Homo sapiens) (UniProt P11473); test: qHTS assay to identify small molecule agonists of the vitamin D receptor (VDR) signaling pathway (AID 743222; calls by dose curve)
Outline: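 VDR-bla cells were seeded, left 4 h, treated with compounds in DMSO for 16 h, incubated 2 h at RT with B/G FRET substrate, and read for fluorescence.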

[10] = molecular target: Vitamin D3 receptor (Homo sapiens) (UniProt P11473); test: qHTS assay to identify small molecule antagonists of the vitamin D receptor (VDR) signaling pathway (AID 743223; active means well fitted inhibition curve with a large enough effect in the signal ratio in the repeat runs, not every such curve was filed as active; the % refers to the signal ratio)
Outline: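 Fluorescence from LiveBLAzer B/G FRET substrate, read after 2 h at room temperature, reflects beta-lactamase reporter activity in VDR-bla cells treated 16 h at 37C with compounds and agonist 1alpha,25-dihydroxyvitamin D3 (3 nM final).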

Measured: Potency

Chain of Bile acid receptor (Homo sapiens) (Q96RI1 whole entry, looked up): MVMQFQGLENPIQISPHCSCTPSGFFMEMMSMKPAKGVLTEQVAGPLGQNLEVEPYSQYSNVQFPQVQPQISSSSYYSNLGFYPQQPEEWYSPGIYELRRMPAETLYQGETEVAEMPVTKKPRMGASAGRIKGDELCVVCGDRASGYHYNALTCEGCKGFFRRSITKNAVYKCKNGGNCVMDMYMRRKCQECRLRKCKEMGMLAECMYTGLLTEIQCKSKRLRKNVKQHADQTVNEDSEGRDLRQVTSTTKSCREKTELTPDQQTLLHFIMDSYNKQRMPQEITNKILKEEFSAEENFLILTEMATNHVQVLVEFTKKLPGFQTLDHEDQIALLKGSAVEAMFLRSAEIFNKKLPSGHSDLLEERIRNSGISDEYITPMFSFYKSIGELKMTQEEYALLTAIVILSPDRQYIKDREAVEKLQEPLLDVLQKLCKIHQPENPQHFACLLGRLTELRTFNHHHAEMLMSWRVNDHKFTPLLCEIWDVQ
Chain of Peroxisome proliferator-activated receptor delta (Homo sapiens) (Q03181 whole entry, looked up): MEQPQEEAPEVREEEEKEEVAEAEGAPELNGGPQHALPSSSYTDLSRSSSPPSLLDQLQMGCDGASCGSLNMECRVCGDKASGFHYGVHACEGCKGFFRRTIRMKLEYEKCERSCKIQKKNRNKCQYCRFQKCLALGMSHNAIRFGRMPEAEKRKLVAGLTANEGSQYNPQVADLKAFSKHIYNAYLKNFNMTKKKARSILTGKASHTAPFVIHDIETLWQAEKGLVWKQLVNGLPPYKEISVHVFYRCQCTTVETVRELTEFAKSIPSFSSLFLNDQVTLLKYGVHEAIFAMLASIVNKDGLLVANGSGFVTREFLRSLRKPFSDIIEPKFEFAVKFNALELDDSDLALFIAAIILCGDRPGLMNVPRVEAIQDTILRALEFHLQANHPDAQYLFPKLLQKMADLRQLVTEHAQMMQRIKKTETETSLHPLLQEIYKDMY
Chain of Vitamin D3 receptor (Homo sapiens) (P11473 whole entry, looked up): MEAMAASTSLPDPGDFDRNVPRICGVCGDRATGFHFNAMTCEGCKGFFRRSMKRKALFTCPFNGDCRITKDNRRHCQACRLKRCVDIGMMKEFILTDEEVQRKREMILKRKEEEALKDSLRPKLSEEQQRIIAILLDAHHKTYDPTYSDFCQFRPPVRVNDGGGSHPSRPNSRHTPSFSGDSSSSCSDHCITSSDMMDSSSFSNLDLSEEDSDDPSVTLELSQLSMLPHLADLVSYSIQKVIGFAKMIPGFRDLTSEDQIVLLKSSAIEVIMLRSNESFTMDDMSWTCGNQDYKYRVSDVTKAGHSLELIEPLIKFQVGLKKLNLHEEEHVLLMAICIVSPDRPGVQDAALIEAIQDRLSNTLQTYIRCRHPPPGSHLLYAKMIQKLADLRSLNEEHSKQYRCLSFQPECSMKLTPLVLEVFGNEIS

Cc1nc2ccccc2n1Cc1ccc(Cl)cc1
inactive: [1]

N=C(N=C(N)N)N1CCOCC1
not listed: [8] | [9] | [10]
inactive: all other assays above

Cc1cccc(OCCOc2cccc(C)c2)c1
inactive: [1] | [2] | [3] | [4] | [8] | [7]

CC1(C)CCC(C)(C)c2cc(NC(=O)c3ccc(C(=O)O)cc3)ccc21
not listed: [6] | [7]
inactive: all other assays above

CC[C@]12CCCN3CCc4c(n(c5ccccc45)C(=O)C1)[C@@H]32
inactive: [1] | [2] | [3] | [4] | [8] | [7]

CC(C)(C)C1CCCCC1O (stereo not given)
inactive: all assays above

O=C(O)[C@@H]1[C@H]2C[C@H]3c4[nH]c5ccccc5c4CCN3C[C@@H]2CC[C@@H]1O
not listed: [10]
inactive: all other assays above

CNS(=O)(=O)Cc1ccc2[nH]cc(CCN(C)C)c2c1
not listed: [10]
inactive: all other assays above

CN1CCN(C2=Nc3ccccc3Sc3ccc(Cl)cc32)CC1
not listed: [6] | [8] | [9]
inactive: all other assays above

OCC1CC2CC1C1CCC(CO)C21 (stereo not given)
active: [7] 24.5 µM
not listed: [8]
inactive: all other assays above

CC(C(=O)O)c1ccc(C(=O)c2ccccc2)s1 (stereo not given)
inactive: all assays above

C#CCOC(=O)[C@@H](C)Oc1ccc(Oc2ncc(Cl)cc2F)cc1
not listed: [7]
inactive: all other assays above

CC(=O)/C(C)=C/C1C(C)=CCCC1(C)C (stereo not given)
inactive: [1] | [2] | [3] | [4] | [8] | [7]

CC(C)c1cccc(C(C)C)c1NC(=O)NS(=O)(=O)c1cc(C(C)(C)O)co1
not listed: [10]
inactive: all other assays above

C[C@@H](C1=C(CCN(C)C)Cc2ccccc21)c1ccccn1
not listed: [8]
inactive: all other assays above

O=[N+]([O-])c1cccc(Cl)c1Cl
not listed: [7] | [10]
inactive: all other assays above

O=C(O)Cc1sc(-c2ccccc2)nc1-c1ccc(Cl)cc1
not listed: [9]
inactive: all other assays above

O=C(C(=O)c1ccc(Br)cc1)c1ccc(Br)cc1
inactive: all assays above

Cc1ncsc1CCO
not listed: [10]
inactive: all other assays above

CCN(CC)CCc1nc(-c2ccccc2)no1
inactive: [1] | [2] | [3] | [4] | [8] | [7]

N#CCc1cccc(C(F)(F)F)c1
not listed: [9] | [10]
inactive: all other assays above

CN(C)CCCNCCCN
not listed: [7]
inactive: all other assays above

CCCCOC(O)CC (stereo not given)
inactive: all assays above

CC(=O)NCCCS(=O)(=O)O
not listed: [9] | [10]
inactive: all other assays above

CCN1CCC[C@H]1CNC(=O)c1c(OC)ccc(Br)c1OC
not listed: [10]
inactive: all other assays above

CC(=O)c1c(C)c([N+](=O)[O-])c(C(C)(C)C)c([N+](=O)[O-])c1C
not listed: [5] | [10]
inactive: all other assays above

O=c1[nH]cnc2ccccc12
not listed: [9] | [10]
inactive: all other assays above

Nc1ccc(C(=O)N2CC3CC(CN(Cc4ccccc4)C3)C2)cc1
not listed: [7] | [10]
inactive: all other assays above

CCOC(=O)CC(=O)c1cc(F)c(Cl)nc1Cl
not listed: [7] | [9] | [10]
inactive: all other assays above

Oc1ccc(Sc2ccc(O)cc2)cc1
not listed: [5] | [10]
inactive: all other assays above

CCCCCCOC(=O)CCC
not listed: [5] | [7] | [10]
inactive: all other assays above

CCCCCCCCCCCCCCCC(=O)OC/C=C(C)/C=C/C=C(C)/C=C/C1=C(C)CCCC1(C)C
not listed: [8]
inactive: all other assays above

FC(F)(F)C(F)(F)C(F)(F)C(F)(F)C(F)(F)C(F)(F)CCI
inactive: all assays above

N#Cc1c(F)cccc1F
not listed: [7] | [9] | [10]
inactive: all other assays above

Cn1sccc1=O
not listed: [6] | [7] | [9]
inactive: all other assays above

CCCCCCCCCCCCCCCBr
not listed: [7] | [10]
inactive: all other assays above

CCC(=O)OC(C)(C)C1CC=C(C)CC1 (stereo not given)
inactive: [1] | [2] | [3] | [4] | [5] | [6]

Cc1ccc2c(ccc3ccccc32)c1
not listed: [5]
inactive: all other assays above

OCCC1CCCCN1 (stereo not given)
not listed: [7] | [9]
inactive: all other assays above

C=C(C)C(=O)OCCOc1ccccc1
not listed: [5] | [6]
inactive: all other assays above

CC(O)C1CCCCC1 (stereo not given)
not listed: [5] | [6] | [10]
inactive: all other assays above

CCCCCCCCCCCCCCC1CO1 (stereo not given)
not listed: [5] | [6]
inactive: all other assays above

CC(=O)CC(=O)c1ccccc1
not listed: [5] | [6]
inactive: all other assays above

CCCCC(CC)COCCCN (stereo not given)
inactive: [1] | [2] | [3] | [5]

NCCCN(CCO)CCO
not listed: [5] | [6]
inactive: all other assays above

CCN(CC)CCOC(=O)C1(c2ccccc2)CCCC1
inactive: [1] | [2] | [3] | [5] | [8] | [6]

CCCCCCCC/C=C\CCCCCCCC(N)=O
not listed: [5] | [7] | [8]
inactive: all other assays above

CCCCCCCCCC(=O)OCC
not listed: [5] | [6]
inactive: all other assays above

CC(=O)N(CC(=O)N(C)C)c1ccccc1
not listed: [5] | [7] | [8]
inactive: all other assays above

CCCc1ccccc1
not listed: [5] | [6]
inactive: all other assays above

c1ccc(-c2nc[nH]c2-c2ccccc2)cc1
not listed: [5] | [6] | [9]
inactive: all other assays above

NC(=S)N/N=C/c1cccnc1
not listed: [5] | [6]
inactive: all other assays above

CC(=O)Nc1ccc(/C=N/NC(N)=S)cc1
not listed: [5] | [6]
inactive: all other assays above

CC(C)(C)c1ccc(S)cc1
not listed: [5] | [6]
inactive: all other assays above

Cc1cc(C)c(S(=O)(=O)O)cc1N=Nc1cc(S(=O)(=O)O)c2ccccc2c1O
not listed: [5] | [6]
inactive: all other assays above

COc1ccc2[nH]c(S(=O)Cc3ncc(C)c(OC)c3C)nc2n1 (stereo not given)
not listed: [5] | [6]
inactive: all other assays above

CC(C)CCCCCCOC(=O)c1ccc(C(=O)OCCCCCCC(C)C)c(C(=O)OCCCCCCC(C)C)c1
not listed: [5] | [6]
inactive: all other assays above

Source: PubChem BioAssay (Tox21)
